Results filed as inconclusive are left out. Active and inactive are the calls of the source. The calls were made as follows: active = hit-call score of the fitted dose curve at least 0.9, where 1 is the maximum; inconclusive = response in the unintended direction; inactive = score below 0.9.
Biological target: human Retinoid X Receptor beta (RXRb), RXRB (gene 6257) (UniProt P28702)
Assay: ATG_RXRb_TRANS: Attagene TRANS-FACTORIAL HepG2 Assay for human Retinoid X Receptor beta (RXRb) (AID 2283013)
Experimental: ATG_TRANS is a cell-based, multiplexed-readout assay that uses HepG2, a human liver cell line, with measurements taken at 24 hours after chemical dosing in a 24-well plate.ATG_RXRb_TRANS is one of 30 assay component(s) measured or calculated from the ATG_TRANS assay. It is designed to make measurements of mRNA induction, a form of inducible reporter, as detected with fluorescence intensity signals by Reverse transcription polymerase chain reaction (RT-PCR) and Capillary electrophoresis technology.Data from the assay component ATG_RXRb_TRANS was analyzed into 1 assay endpoint. This assay endpoint, ATG_RXRb_TRANS, was analyzed in the positive analysis fitting direction relative to DMSO as the negative control and baseline of activity. Using a type of inducible reporter, measures of mRNA for gain-of-signal activity can be used to understand the reporter gene at the transcription factor-level as they relate to the gene RXRB. Furthermore, this assay endpoint can be referred to as a primary readout, because this assay has produced multiple assay endpoints where this one serves a reporter gene function. To generalize the intended target to other relatable targets, this assay endpoint is annotated to the nuclear receptor intended target family, where the subfamily is non-steroidal.
Human liver HepG2 cells are transiently transfected with multiple reporter transcription units (MRTUs) in 6-well plates using FuGene 6 reagent (Roche; 3 ml FuGene/1 mg DNA). The MRTU constructs are regulated by a cis-regulating element (promoter). […] A major difference between the CIS and TRANS system is that in CIS activities of endogenous TFs are measured, whereas the TRANS assay evaluates changes in activities of exogenous, chimeric NR-Gal4 proteins. […] At the end of 24 hour incubation, total RNA was isolated using TriZol reagent (Invitrogen). The isolated RNA is then reverse-transcribed using oligo(dT) primer and Mo-MLV reverse transcriptase (Invitrogen) with DNAse I (Ambion) treatment for 30 min. The one-tenth of the produced cDNA was amplified by PCR using Taq DNA polymerase (Invitrogen) and two reporter sequence-specific primers. The PCR products were fluorescently labeled by primer extension with 6-arboxyfluorescein (6-FAM) 5'-labeled reporter sequence-specific primer (2 min at 95 C, 20 s at 68 C and 10 min at 72 C) and these products were digested with 5U of HpaI (New England Biolabs) for 2h at 37 C. The fragments were purified using Qiaquick PCR columns (Qiagen), analyzed on an ABI 3130xL genetic analyzer (Applied Biosystems) with peak positions identified by using a set of X-rhodamine (ROX)-labeled MapMarker1000 molecular weight standards (BioVentures). The raw capillary electrophoresis data was processed using Attagraph software (Attagene).

Sequence of human Retinoid X Receptor beta (RXRb), RXRB (gene 6257) (P28702 whole entry, looked up): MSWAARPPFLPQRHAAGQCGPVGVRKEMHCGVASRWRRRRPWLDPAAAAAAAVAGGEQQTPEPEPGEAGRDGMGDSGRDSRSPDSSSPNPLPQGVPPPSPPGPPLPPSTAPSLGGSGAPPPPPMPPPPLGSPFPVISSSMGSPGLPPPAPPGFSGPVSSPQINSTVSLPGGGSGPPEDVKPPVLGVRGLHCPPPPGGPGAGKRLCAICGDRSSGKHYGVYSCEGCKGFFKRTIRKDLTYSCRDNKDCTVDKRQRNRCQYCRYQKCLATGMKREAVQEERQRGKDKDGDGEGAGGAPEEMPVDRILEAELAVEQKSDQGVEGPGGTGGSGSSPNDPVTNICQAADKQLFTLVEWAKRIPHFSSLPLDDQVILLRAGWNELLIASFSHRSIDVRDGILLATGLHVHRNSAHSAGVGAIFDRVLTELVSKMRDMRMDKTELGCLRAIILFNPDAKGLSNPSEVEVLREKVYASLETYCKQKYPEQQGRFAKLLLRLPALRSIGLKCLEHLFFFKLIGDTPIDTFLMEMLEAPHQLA

SMILES	outcome	AC50
CCCCCCCCCCOC(C)=O	inactive	
COC(=O)c1ccccc1OC	inactive	
C1=Cc2ccccc2C1	inactive	
Nc1ccc(-c2ccc(F)cc2)cc1	inactive	
NNC(=O)c1cccc(C(=O)NN)c1	inactive	
CCCCC(CC)COC(=O)c1ccccc1O (stereo not given)	inactive	
N#CCc1ccc(Cl)cc1Cl	inactive	
O=C1c2cccc(O)c2C(=O)c2c(O)cc(CO)cc21	inactive	
Cc1cc(O)c(Cl)c(C)c1Cl	inactive	
Cc1cc(=O)n(-c2ccccc2)n1C	inactive	
CCCCCCCCCCC=CC#N		49.2 µM (active)
Nc1ccc(N)c(Cl)c1	inactive	
CC[C@H]1OC(=O)[C@H](C)[C@@H](O[C@H]2C[C@@](C)(OC)[C@@H](O)[C@H](C)O2)[C@H](C)[C@@H](O[C@@H]2O[C@H](C)C[C@H](N(C)C)[C@H]2O)[C@](C)(O)C[C@@H](C)C(=NOCOCCOC)[C@H](C)[C@@H](O)[C@]1(C)O	inactive	
C=C(C)CCO		63.9 µM (active)
Nc1ccc(Cl)cc1Cl	inactive	
Cc1ccc(C2OC[C@@H]3OC(c4ccc(C)cc4)O[C@H]([C@H](O)CO)[C@@H]3O2)cc1 (stereo not given in full)	inactive	
NCCCN1CCN(CCCN)CC1	inactive	
c1ccc2c(c1)ccc1cc3c(ccc4ccccc43)cc12	inactive	
O=c1[nH]nc(-c2ccc([N+](=O)[O-])o2)o1	inactive	
CCCOC(=O)CCCCC(=O)OCCC	inactive	

SMILES	outcome	AC50
CC(=O)OC1C2(C)CCC(C2)C1(C)C (stereo not given)	inactive	
O=C(c1ccc(O)cc1)c1ccc(O)cc1O	inactive	
O=C1CCCCCN1SSN1CCCCCC1=O	inactive	
NC(=O)C1CO1 (stereo not given)	inactive	
O=C(Nc1ccccc1)c1ccccc1O	inactive	
C=C(C)C(=O)OCCOc1ccccc1	inactive	
CC(C)(C)c1ccc(-c2ccc(C(C)(C)C)cc2)cc1	inactive	
ON(Cc1ccccc1)Cc1ccccc1	inactive	
CC(CC=O)c1ccccc1 (stereo not given)	inactive	
C=C1C2CCC(C2)C1(C)C (stereo not given)	inactive	
CN1C(=O)N(C)C(O)C1O (stereo not given)	inactive	
CN(C)c1ccc(N=Nc2ccccc2C(=O)O)cc1	inactive	
COC(=O)/C=C\C(=O)O	inactive	
CC(C)c1ccc2cc(C(C)C)ccc2c1		20.8 µM (active)
CC/C=C\CCOC(=O)CCCCC	inactive	
CCCCCCCCCCOS(=O)(=O)O	inactive	
CCCCCCCCCCCCCCCC(=O)OCC	inactive	
CCCCCCCCCCc1ccccc1		49.1 µM (active)
CC(C)c1ccc2c(C(C)C)cc(C(C)C)c(S(=O)(=O)O)c2c1		18.2 µM (active)
OCCCS	inactive	

From PubChem BioAssay (EPA / NIEHS)
